Giardia killer: Small Molecules that selectively kill Giardia lamblia: qHTS; Giardia lamblia trophozoite viability; actives 0.15% (n = 340,000); activity change, % at 7.66 µM, hits read low; AID 540267, 2011; in the data active means activity change below about -80%; inconclusive means between about -30% and that limit;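 further: parasites exposed to compound for two days anaerobically before the ATP read; on the % scale 0 is the no-effect control and ±100 the full control effect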
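Compounds were tested on trophozoites seeded at 100 cells/well and held 48 hrs at 37 deg C anaerobically. An ATP-based luminescent kit measured the remaining live cells.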
Nrf2 ARE act: qHTS of Nrf2 Activators; AREc32 ARE-luciferase reporter (MCF7-derived line), luminescence, 24 h; Potency, µM (titrated, usually from 46.1 µM), inactives show top-dose activation, most hits filed as activators; actives 0.31% (n = 410,000); AID 624171, 2012; further: potency means the concentration at half of the fitted maximal effect; % of control where 0% means no effect; nearly all actives have a fitted effect of over 65% in size
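AREc32_Fluc, 1000 cells/well, OPTI-MEM + 5% FBS, o/n 37 deg C 5% CO2; 23 nL cpd by pin tool, 24 hr; Steady-Glo 30 min RT, luminescence.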
Apoferritin bind: qHTS Assay for Identification of Novel General Anesthetics; AID 485281, 2010; Potency, µM (highest dose often 77.5 µM), inactives show at the top dose activity change, negative = displacement, usual class: inhibitors; actives 0.074% (n = 350,000); apoferritin/1-aminoanthracene competitive binding, fluorescence; further: potency means the concentration at half of the fitted maximal effect; on the % scale 0 is the no-effect control and ±100 the full control effect; nearly all actives have a fitted effect of over 20% in size
Target sequence (P02791 2-175 limits assumed): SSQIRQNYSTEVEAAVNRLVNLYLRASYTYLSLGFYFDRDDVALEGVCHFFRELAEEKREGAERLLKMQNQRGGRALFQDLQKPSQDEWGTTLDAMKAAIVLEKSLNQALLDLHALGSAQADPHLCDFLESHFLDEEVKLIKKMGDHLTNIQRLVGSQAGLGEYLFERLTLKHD
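Horse-spleen apoferritin (10 uM) in 50% saturated 1-aminoanthracene in PBS was incubated 10 min at room temperature with compound. Fluorescence (ex 380, em 535 nm) was normalized to free and bound 1-AMA, with concentration-response fitted by a four-parameter Hill equation.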
Nrf2 inh: Nrf2 qHTS screen for inhibitors; A549 ARE-Fluc reporter, luciferase luminescence, 18-24 h; AID 504444, 2011; Potency, µM (top dose mostly 46 µM), inactives show at the highest dose activity change, negative = inhibition, hits mostly inhibitors; actives 2.1% (n = 360,000); further: potency means the concentration at half of the fitted maximal effect; on the % scale 0 is the no-effect control and ±100 the full control effect; nearly all actives have a fitted effect of over 60% in size
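A549 ARE_Fluc cells, 5000/well, 5% FBS OPTI-MEM; compounds in dose-response, 18-24 h at 37 °C/5% CO2; CellTiter-Fluor viability read (Ex 405/Em 525), then BugLite luciferase luminescence = Nrf2 activity.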
A549 viability: Nrf2 qHTS screen for inhibitors: counterscreen for cytotoxicity; actives 0.16% (n = 390,000); Potency, µM (series often up to 46 µM), without a hit: at the highest dose activity change, negative = cytotoxicity, actives largely listed as inhibitors; A549 ARE-Fluc cells, CellTiter-Fluor viability, 18-24 h; AID 504648, 2011; further: potency means the concentration at half of the fitted maximal effect; on the % scale 0 is the no-effect control and ±100 the full control effect
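A549 ARE_Fluc cells in 5% FBS OPTI-MEM were exposed to compounds in concentration-response for 18-24 h at 37 deg C. Viability was read by CellTiter-Fluor fluorescence (Ex 405/Em 525) after 30 min, before the luciferase read.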
IDH1 R132H inh: qHTS for Inhibitors of mutant isocitrate dehydrogenase 1 (IDH1): qHTS; Potency, µM (titrated, usually from 76.6 µM), for the others: at the top dose activity change, negative = inhibition, usual class: inhibitors; IDH1-R132H enzyme, NADPH consumption, diaphorase/resazurin fluorescence; Isocitrate dehydrogenase [NADP] cytoplasmic (Homo sapiens), O75874; actives 0.093% (n = 390,000); AID 602179, 2012; further: potency means the concentration at half of the fitted maximal effect; on the % scale 0 is the no-effect control and ±100 the full control effect; nearly all actives have a fitted effect of over 65% in size
Target sequence (O75874 whole entry R132H, stated change not applied): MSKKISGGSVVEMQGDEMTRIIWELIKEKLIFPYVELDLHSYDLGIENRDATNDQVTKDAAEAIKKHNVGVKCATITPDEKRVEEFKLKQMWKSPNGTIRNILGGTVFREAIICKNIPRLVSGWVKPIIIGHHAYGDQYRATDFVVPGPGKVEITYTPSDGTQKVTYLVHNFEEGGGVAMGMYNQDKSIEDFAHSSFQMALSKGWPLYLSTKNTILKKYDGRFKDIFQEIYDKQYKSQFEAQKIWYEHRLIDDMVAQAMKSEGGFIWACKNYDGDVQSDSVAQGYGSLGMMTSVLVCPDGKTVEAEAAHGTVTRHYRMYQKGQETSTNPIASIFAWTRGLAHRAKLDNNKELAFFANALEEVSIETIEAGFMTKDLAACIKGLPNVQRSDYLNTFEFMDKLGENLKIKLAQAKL
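IDH1-R132H (0.5 ug/mL dispensed) in pH 7.5 Tris buffer was preincubated 30 min with compound, then given a substrate mix of 0.016 mM NADPH and 2 mM alpha-KG for 80 min at room temperature; remaining NADPH was read by diaphorase/resazurin fluorescence.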
An asterisk follows results filed as active; ? = inconclusive; / = no result shown; [ ] = remark or other dose. An excerpt weighted towards active compounds, which were near 2.3% of everything screened. Unless noted, the call rests on the fitted dose curve; in most records, active means well fitted curve in the direction sought with a large enough effect; inconclusive means small, poorly fitted or top-dose-only effect, or another doubt; inactive means no such curve, though single readings can be large; an effect the other way counts as inactive or inconclusive.

SMILES	Giardia killer	Nrf2 ARE act	Apoferritin bind	Nrf2 inh	A549 viability	IDH1 R132H inh
CCOc1ccccc1CN1CCc2nc(N3CCN(c4ccccc4F)CC3)ncc2C1	/	4%	16%	/	-20%	-9%
COc1ccc(-c2csc(C(NC(C)=O)c3ccc(F)c(F)c3)n2)cn1 (configuration not stated)	/	1%[9.22 µM]	/	/	/	/
COc1ccc2c(c1)Oc1ncn(CCN3CCOCC3)c(=N)c1C2c1ccc(OC)c(OC)c1 (configuration not stated)	/	/	/	5%	1%	/
CC1(C)CC(=O)C2=C(C1)N1C(=C(C#N)C2c2ccc(Cl)cc2)N=C(N)c2ccccc21 (configuration not stated)	-8	0%	0%	?	?	-9%
CCn1cc([N+](=O)[O-])c(C(=O)Nc2nc(-c3ccc(C)c(C)c3)c(C)s2)n1	-18	?	-21%	16µM*	-13%[1.84 µM]	12%
O=S(=O)(c1cccc2ccccc12)N1CCN(c2nc(-c3cccs3)nc3ccccc23)CC1	7	/	/	-10%	-4%	/
CC(=O)c1ccc(N(C(=O)c2ccco2)C(C(=O)NC2CCCC2)c2cccs2)cc1 (configuration not stated)	-8	1%	-3%	-5%	-3%	7%
Cn1nc(C(F)(F)F)c(C(=O)Nc2ccc(F)cc2F)c1Sc1cccc(Cl)c1	-3	0%	-1%	18µM*	?	3%
O=[N+]([O-])c1ccccc1N/N=C/c1c[nH]c2ccccc12	-6	3.5µM*	?	?	-27%	6%
CCn1c(=O)cc(SCC(=O)Nc2cccc(SC)c2)c2ccccc21	1	4%	-12%	13µM*	-23%	1%
O=C(Nc1cccc(S(=O)(=O)N2CCOCC2)c1)c1cccc(S(=O)(=O)N2CCCCC2)c1	11	-1%	/	?	-4%	2%
Cc1ccc(/C=C/c2ccc(N(C)C)cc2)[n+](C)c1	-6	3%	3%	4.1µM*	10µM*	2%
Nn1c(Nc2ccccc2)nc2sc3c(c2c1=O)CCC3	-8	4%	-22%	16µM*	-13%	2%
CCOc1cc(/C=C/c2ccc3cccc([N+](=O)[O-])c3n2)ccc1O	-23	?	-12%	23µM*	?	5%
O=C(CSCc1cccc(Cl)c1)N/N=C/c1ccc(OCC(=O)N2CCCCC2)cc1	-12	3%	?	18µM*	-2%	0%
Cc1cc(C(=O)CSc2nc3ccc(Cl)cc3[nH]2)c(C)n1CC1CCCO1 (configuration not stated)	0	4%	?	13µM*	-27%	5%
CN(Cc1ccc(OCC(O)CN2CCCCC2)cc1)Cc1ccnc2ccccc12 (configuration not stated)	22	5%	-7%	5.8µM*	-2%	-10%
COc1ccc(C(=O)NC(Nc2ccc(C)cc2)C(Cl)(Cl)Cl)cc1 (configuration not stated)	26	4%	-6%	21µM*	?	-5%
CCOC(=O)c1cnc2ccc(OC)cc2c1NCc1ccccc1	13	5%	2%	-13%	-8%	6%
O=C(Nc1nnc(C2CC2)s1)c1ccc(Cl)c(S(=O)(=O)N2CCc3ccccc3C2)c1	4	0%	-9%	23µM*	-4%	1%
Clc1ccc2[nH]c3c(N4CCC5(CC4)OCCO5)ncnc3c2c1	-5	4%	-10%	21µM*	-17%	3%
COc1ccc(NC(=O)CSc2nc3sc(C)cc3c(=O)n2C)c(OC)c1	-12	-1%	-2%	18µM*	-11%	-4%
COc1ccc(Cc2c(-c3ccccc3)nc3c(C)cc(Br)cn23)c(C)c1	/	18%	/	/	/	/
CN(c1ccccc1)S(=O)(=O)c1cccc(C(=O)Nc2ccc(N3CCOCC3)cc2)c1	1	4%	/	15µM*	-3%	6%
COc1cccc(-c2nc(NC(C)C)c3ccccc3n2)c1O	-3	0%	?	?	/	0%
SMILES	Giardia killer	Nrf2 ARE act	Apoferritin bind	Nrf2 inh	A549 viability	IDH1 R132H inh
CC1=C(C(=O)N2CCCCCC2)CC(CC(=O)NCCc2ccccn2)C(=O)N1Cc1ccc(F)cc1 (configuration not stated)	/	0%	/	/	/	/
CCc1cc(C=C(Cl)Cl)oc(=O)c1C	-1	14µM*	?	-14%	-20%	-1%
CCOC(=O)C1CCN(C(=O)c2cc3ccc4ccc(C)[nH]c4c3n2)CC1	/	9%	-5%	?	0%	0%
CCOc1ccc(Nc2nc(N)c(C(=O)c3ccccc3Cl)s2)cc1	/	-4%	-4%	-25%	-28%	-24%
CN(C(=O)c1sc2nc(N3CCOCC3)c3c(c2c1N)CCCC3)c1ccccc1	6	1%	229%	16µM*	1%	3%
O=C(c1ccc([N+](=O)[O-])s1)N1CCN(c2ccccc2)CC1	?	-3%	-8%	21µM*	?	-6%
Nc1c(C(=O)Nc2ccc(OC(F)(F)F)cc2)sc2nc(-c3ccncc3)ccc12	/	6%	?	6.5µM*	-4%	-15%
CN1CCN(C(=O)CCN2C(=O)/C(=C/c3ccccc3Cl)SC2=S)CC1	-6	?	-17%	?	21µM*	-9%
CCCCN(CCCN)c1ccc(Br)cn1	-9	/	/	3%	4%	/
CCCOc1nc2c(c(=O)n(C)c(=O)n2C)n1Cc1cccc2ccccc12	0	0%	-14%	18µM*	-11%	1%
CCc1nn2c(=O)cc(-c3ccncc3)nc2s1	/	/	/	-29%	5%	/
CC(=O)c1ccc(OCc2cc(C(=O)N3CCC(c4ccncc4)CC3)no2)cc1	21	8%	-8%	0%	1%	-7%
O=C(Cn1ncn2c(cc3ccccc32)c1=O)NCc1ccc(F)cc1	/	0%	-2%	9%	-1%	-12%
O=C(COc1cccc(NC(=O)c2ccccc2)c1)c1ccccc1	2	0%	-5%	21µM*	-15%	-7%

Bioassay records from PubChem.
